{"source": "PubChem BioAssay AID463173", "about": "(ICCB-Longwood Screening Facility, Harvard Medical School, 2010)", "note": "Hit rate of the full screen: of about 52,000 compounds, about 1,700 (3.3%) were called active. For the sample, actives were picked, then their nearest neighbours and some compounds at random. A number with no mark means an inactive call. Rule as the data show it: active = survival mostly below about 52% (no sharp cut-off); inactive = mostly above about 56%.", "data": [{"system": "Wild type", "assay": "S. aureus survival, RN4220 and DeltatarO strains – OD600, teichoic acid synthesis inhibitors, primary screen (AID 463173)", "details": "S. aureus RN4220 wild type/DeltatarO growth, OD600, 18 h, active compounds read low, screened at 18.75 µg/mL (by protocol)", "values": [{"molecule": "COc1ccc(C2c3c(n(C)c4ccccc34)C(=O)N2CC(=O)Nc2ccccc2Cl)cc1", "note": "(stereo not drawn)", "survival": "135%"}, {"molecule": "CCOC(=O)Cn1c(=O)n(CC2CCCO2)c2nc(-c3ccc(CC)cc3)nc(C(N)=O)c21", "note": "(stereo not drawn)", "survival": "81%"}, {"molecule": "Cc1ccc2nc(Cl)c3cc(C(=O)NC4CCCCCC4)sc3c2c1", "survival": "119%"}, {"molecule": "On1c2c(c3c4nonc4ccc31)CCCC2", "survival": "8% (active)"}, {"molecule": "Cc1ccc(CCNC(=O)Cn2ncc3c([nH]c4ccc(C)cc43)c2=O)cc1", "survival": "131%"}, {"molecule": "Cc1cc(C)c(Cn2c3ccccc3c3cnn(CC(=O)N4CCCCC4)c(=O)c32)c(C)c1", "survival": "125%"}, {"molecule": "CCS(=O)(=O)c1ccc(C(=O)N2CCN(c3nc4c(OC)ccc(C)c4s3)CC2)cc1", "survival": "91%"}, {"molecule": "Cc1ccc(S(=O)(=O)c2nc(-c3cccs3)oc2N2CCC(C)CC2)cc1", "survival": "-10% (active)"}, {"molecule": "O=C(CCC(=O)N1Cc2ccccc2Oc2ncccc21)Nc1ccc(Cl)cc1", "survival": "10% (active)"}, {"molecule": "CCOc1ccccc1CN1CCc2nc(N3CCN(C)CC3)ncc2C1", "survival": "-4% (active)"}, {"molecule": "Cc1cn2c(=O)cc(COc3ccccc3NC(=O)c3ccc(Cl)cc3)nc2s1", "survival": "85%"}, {"molecule": "O=C(O)c1c(-c2ccccc2)oc2ccc(OCc3c(F)cccc3Cl)cc12", "survival": "38%"}, {"molecule": "COc1ccc(NS(=O)(=O)c2ccc3c(c2)n(C)c(=O)c(=O)n3C)cc1Cl", "survival": "77%"}, {"molecule": "COc1nc(C)c(/C=C/C(=O)N(C(=O)NC2CCCCC2)C2CCCCC2)c(OC)n1", "survival": "101%"}, {"molecule": "Cc1nc2nc(C)c(NS(=O)(=O)c3ccc(F)cc3)c(=O)n2[nH]1", "survival": "81%"}, {"molecule": "COc1ccc(Cn2ccc3nc(C)c(C(=O)Nc4ccc(OC)cc4OC)cc3c2=O)cc1", "survival": "0% (active)"}, {"molecule": "CCC(C(=O)NCc1ccccc1Cl)n1c(=O)c2cccn2c2ccccc21", "note": "(stereo not drawn)", "survival": "76%"}, {"molecule": "Cc1cccc(NC(=O)c2c(Br)sc3c2CCCC3)c1", "survival": "0% (active)"}, {"molecule": "CC(=O)Nc1nonc1-c1nnc(SCC(=O)Nc2ccccc2)n1-c1ccccc1", "survival": "51%"}, {"molecule": "Cc1ccc(NC(=O)[C@H](Cc2ccccc2)N2Cc3ccccc3C2=O)cc1F", "survival": "78%"}, {"molecule": "Cc1ccc2nc(-c3ccc(C)o3)c(Nc3ccc4c(c3)OCCO4)n2c1", "survival": "19% (active)"}, {"molecule": "CC1CCc2c(sc3nc(SCC(=O)Nc4c[nH]c(=O)[nH]c4=O)[nH]c(=O)c23)C1", "note": "(stereo not drawn)", "survival": "107%"}, {"molecule": "Cc1cc(C)cc(NC(=O)NCC2CCN(Cc3cc(C)ccc3C)CC2)c1", "survival": "83%"}, {"molecule": "CCN(C(=O)c1cc2c(=O)n(CC)c3ccccc3c2s1)c1cccc(C(F)(F)F)c1", "survival": "89%"}, {"molecule": "Cc1cc(C)cc(-n2nnc(-c3nsc(NC(=O)c4ccccc4Cl)n3)c2C)c1", "survival": "49%"}, {"molecule": "Cc1ccc(C)c(CSc2nc3ccncc3n2Cc2nc(-c3ccccc3Cl)oc2C)c1", "survival": "61%"}, {"molecule": "COc1ccccc1NC(=O)CCn1cnc2ccccc2c1=O", "survival": "76%"}, {"molecule": "COc1ccc(Nc2c(-c3ccccn3)nc3ccc(Cl)cn23)cc1", "survival": "96%"}, {"molecule": "N#Cc1c(N2C(=O)C3C4C=CC(C4)C3C2=O)sc2c1CCCC2", "note": "(stereo not drawn)", "survival": "108%"}, {"molecule": "CCc1nnc(SCc2ccc(F)cc2Cl)c2cc3sccc3n12", "survival": "93%"}, {"molecule": "O=C(NCc1ccco1)c1ccc(Cn2c(SCc3ccccc3F)nc3cccnc32)cc1", "survival": "74%"}, {"molecule": "O=C(Nc1ccc(NC(=O)c2cc3ccccc3o2)cc1)c1ccccc1", "survival": "80%"}, {"molecule": "O=C(Nc1ccc2nc(C3CC3)n(Cc3ccccc3)c(=O)c2c1)C1CC1", "survival": "104%"}, {"molecule": "Cc1ccc(-c2noc(CN(C(=O)COc3cc(C)cc(C)c3C)C(C)C)n2)cc1", "survival": "1% (active)"}, {"molecule": "c1ccc2c(c1)ncn2-c1ncnc2sc3c(c12)CCCC3", "survival": "107%"}, {"molecule": "CCC(C)(C)NC(=O)C1CCN(S(=O)(=O)c2ccc3c(c2)CCCN3C(C)=O)CC1", "survival": "71%"}, {"molecule": "Cc1cccc(OC(=O)c2cc(-c3ccc(C)c(C)c3)on2)c1", "survival": "-7% (active)"}, {"molecule": "Cc1ccc(Cl)cc1-n1c(CCC(=O)O)ccc1-c1cccs1", "survival": "64%"}, {"molecule": "CCOC(=O)N1CCN(Cc2nc3cc(NC(=O)c4ccc(OC)cc4)ccc3n2C(C)C)CC1", "survival": "89%"}, {"molecule": "Cc1ccccc1COC(=O)c1nn(-c2ccccc2)nc1N", "survival": "-9% (active)"}, {"molecule": "CCN1CCN(C(c2ccc(F)cc2)c2sc3nc(-c4ccco4)nn3c2O)CC1", "note": "(stereo not drawn)", "survival": "131%"}, {"molecule": "CSc1cccc(NC(=O)C2CCN(S(=O)(=O)c3ccc4[nH]c(=O)ccc4c3)CC2)c1", "survival": "101%"}, {"molecule": "O=C(O)c1snc2c(=O)[nH]cnc12", "survival": "105%"}, {"molecule": "COc1ccc(C2=Nc3ccccc3N(CC(=O)Nc3cccc(C(C)=O)c3)C(=O)C2)cc1", "survival": "136%"}, {"molecule": "CCc1ccc(CNc2nc3nc(C)c(Cc4ccccc4)c(=O)n3[nH]2)cc1", "survival": "93%"}, {"molecule": "O=C(Nc1nc2ccccc2s1)c1ccc(S(=O)(=O)N2CCCC2)cc1", "survival": "80%"}, {"molecule": "CCOC(=O)c1cc(-c2ccccc2)n(-c2cccc(C(=O)Nc3cccc(F)c3)c2)c1C", "survival": "131%"}, {"molecule": "CCOc1ccc2ncc3c(-c4cccc(OC)c4)nn(-c4ccccc4)c3c2c1", "survival": "125%"}, {"molecule": "CC(C)c1ccc(NC(=O)C2CCCN(S(=O)(=O)c3cccc4nsnc34)C2)cc1", "note": "(stereo not drawn)", "survival": "70%"}, {"molecule": "CCOC(=O)c1c(-c2ccccc2)oc2ccc(NS(=O)(=O)c3ccc(C)cc3)cc12", "survival": "28%"}, {"molecule": "CCN(CC)c1cc(C)c2cc(NC(=O)/C=C/c3ccccc3Cl)ccc2n1", "survival": "76%"}, {"molecule": "CCOC(=O)c1cccc(NC(=O)c2ccc3snnc3c2)c1", "survival": "84%"}, {"molecule": "Cc1ccc(-c2ccc(=O)n(CC(=O)NCCc3ccccc3)n2)cc1", "survival": "65%"}, {"molecule": "CCc1nnc(SCc2c(F)cccc2Cl)c2cc3sccc3n12", "survival": "88%"}, {"molecule": "Cc1ccc(C2C(C(=O)/C=C/c3ccccc3)=C(O)C(=O)N2CCO)cc1", "note": "(stereo not drawn)", "survival": "99%"}, {"molecule": "N#Cc1c(NC(=O)c2cc3nc(-c4ccc(Br)cc4)cc(C(F)(F)F)n3n2)sc2c1CCCC2", "survival": "0% (active)"}, {"molecule": "Cc1ccc(C)c(N2CCN(S(=O)(=O)c3ccc(F)c(C(=O)Nc4ccc(Cl)cc4Cl)c3)CC2)c1", "survival": "80%"}, {"molecule": "Cc1ccc(S(=O)Cc2nc(-c3ccc(C(=O)NCc4cccc(C)c4)cc3)oc2C)cc1", "note": "(stereo not drawn)", "survival": "99%"}, {"molecule": "Cc1ccccc1C(=O)Nc1cccc(C(=O)OCc2cc(=O)n3ccsc3n2)c1", "survival": "64%"}, {"molecule": "COc1ccc(Cn2c(SCc3ccc(C(=O)NCc4ccc(C)cc4)cc3)nc3cccnc32)cc1", "survival": "85%"}, {"molecule": "CC(C)CCNC(=O)c1ccc2c(c1)N(C)C(=O)c1ccccc1S2", "survival": "-6% (active)"}, {"molecule": "COc1ccc(-c2nc(CS(=O)CC(=O)NCc3ccccc3OC)c(C)o2)cc1", "note": "(stereo not drawn)", "survival": "123%"}, {"molecule": "CCN1CCN(C(c2ccc(OC)cc2)c2c(O)cc(C)n(Cc3ccco3)c2=O)CC1", "note": "(stereo not drawn)", "survival": "71%"}, {"molecule": "Cc1ccc(NC(=O)N2CCN(C(=O)c3nsc4ccccc34)CC2)cc1C", "survival": "-6% (active)"}, {"molecule": "COc1ccc(Cl)cc1NC(=O)NCCn1c(=O)oc2ccc(C)cc21", "survival": "62%"}, {"molecule": "COc1ccc(CCNc2nc(-c3ccccc3OC)cc(C(F)(F)F)n2)cc1OC", "survival": "-8% (active)"}, {"molecule": "CC(=O)Nc1ccc(NC(=O)C2CCN(c3c(NC(C)=O)c(C)nn3-c3ccccc3)CC2)cc1", "survival": "63%"}, {"molecule": "Cc1ccc(NC(=O)Cn2nc(C)n3cccc3c2=O)c(C)c1", "survival": "95%"}, {"molecule": "Cc1cccc(C(=O)Nc2ccccc2OCc2cc(=O)n3c(C)csc3n2)c1", "survival": "90%"}, {"molecule": "Cc1ccc(C)c(CN2CCCN(Cc3ccc(F)cc3)S2(=O)=O)c1", "survival": "-6% (active)"}, {"molecule": "CSc1ccc(/C=C/c2nc3ccccc3n2S(=O)(=O)c2cccc(Cl)c2)cc1", "survival": "66%"}, {"molecule": "Cc1ccc(C)c(N2CCN(C(=O)C3CCN(Cc4nc(-c5cccc(Cl)c5)oc4C)CC3)CC2)c1", "survival": "3% (active)"}, {"molecule": "CCc1ccccc1NC(=O)N1CCN(C(=O)c2nsc3ccccc23)CC1", "survival": "-1% (active)"}, {"molecule": "O=C(Nc1ccc(F)c(Cl)c1)C1CCN(S(=O)(=O)c2ccc3c(c2)CCCN3C(=O)C2CCC2)CC1", "survival": "67%"}, {"molecule": "Cc1cc(C)cc(Nc2cc(C(=O)NCCCN(Cc3ccccc3)C(C)C)c3ccccc3n2)c1", "survival": "-6% (active)"}, {"molecule": "COc1ccc2cc(-c3nc(-c4ccc(N(C)C)cc4)no3)c(=O)oc2c1", "survival": "99%"}, {"molecule": "Cc1ccc(S(=O)(=O)N2CCC(C(=O)NCc3ccccc3Cl)CC2)cc1", "survival": "64%"}, {"molecule": "CCOc1ccccc1N1CC(c2nc3ccccc3n2CCOc2ccccc2OC)CC1=O", "note": "(stereo not drawn)", "survival": "107%"}, {"molecule": "COCCNC(=O)c1ccc(-c2nc(CN3CCc4ccccc43)c(C)o2)cc1", "survival": "75%"}, {"molecule": "CC(C)c1ccc(NC(=O)Cn2c(=O)oc3cc(S(=O)(=O)N4CCCC4)ccc32)cc1", "survival": "124%"}, {"molecule": "COC(=O)c1scc(-c2ccc(C)cc2)c1S(=O)(=O)Nc1ccc(F)cc1F", "survival": "72%"}, {"molecule": "CCN(CC)C(=O)Cn1c(SCC(=O)Nc2ccc(C)c(C)c2)nc2ccccc21", "survival": "133%"}, {"molecule": "Clc1cccc(N2CCN(c3ncnc4c3nc3n4CCCCC3)CC2)c1", "survival": "3% (active)"}, {"molecule": "CCC(=O)Nc1nnc(SCCOC)s1", "survival": "120%"}, {"molecule": "CN1CCN(C(c2ccccc2)c2sc3nc(-c4ccco4)nn3c2O)CC1", "note": "(stereo not drawn)", "survival": "59%"}, {"molecule": "COC(=O)c1ccc(Cn2nnc3sc4c(c3c2=O)CCC(C)C4)cc1", "note": "(stereo not drawn)", "survival": "75%"}, {"molecule": "COc1cccc(CNS(=O)(=O)c2ccc(-c3cc(C(F)(F)F)on3)s2)c1", "survival": "87%"}, {"molecule": "CC(=O)Nc1ccc(S(=O)(=O)N2CCN(Cc3ccccc3Cl)CC2)cc1", "survival": "117%"}]}]}
